Screens (PubChem)
TDP1 cell CPT – qHTS for Inhibitors of human tyrosyl-DNA phosphodiesterase 1 (TDP1): qHTS in cells in presence of CPT | chicken DT40 Tdp1-/-;hTDP1 cells + 20 nM CPT, ATP luminescence, 48 h | Potency, µM (top dose mostly 46.2 µM), for inactives: at the top dose activity change, negative = growth inhibition, actives largely listed as inhibitors | hit rate 12% among 420,000 | AID 686979, 2013; further: potency means the concentration at half of the fitted maximal effect; nearly all actives have a fitted effect of over 55% in size
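Cell growth measured by CellTiter-Glo luminescence after a minimum 48 h, 37 C compound exposure with 20 nM CPT in Tdp1-knockout DT40 cells stably expressing hTDP1, seeded 400/well; qHTS titration format.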
LDHA inh – qHTS assay for inhibitors of human lactate dehydrogenase; L-lactate dehydrogenase A chain (Homo sapiens), P00338; purified LDHA, NADH/diaphorase-resazurin fluorescence; stronger effect = lower value; activity change, % (values are at about 110 or 230 µM); hit rate 0.15% among 480,000; in the data active means activity change below about -30%; inconclusive means mostly about -25% to -30%;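 further: plate controls were DMSO wells for no effect and wells without enzyme for full effect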
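Human LDH5 at 2 nM final in Tris HCl pH 7.4 with 0.06 mM NADH and 0.2 mM pyruvate, reacted 5 minutes at room temperature. Remaining NADH coupled via diaphorase/resazurin; resorufin fluorescence read at 0 and 20 minutes, normalized to enzyme-free and DMSO wells.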
IL1B secr inh – qHTS for Inhibitors of Inflammasome Signaling: IL-1-beta AlphaLISA Primary Screen | THP-1 LPS/ATP IL-1B secretion, AlphaLISA, 16 h; stronger effect = lower value | activity change, % at 57.5 µM | hit rate 4.7% among 360,000; in the data active means activity change below about -50%; inconclusive means mostly about -30% to -49%
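Secreted IL-1B measured by AlphaLISA bead assay after 16 h compound exposure of THP-1 cells; compounds (final up to 57.5 uM) added 1 h before LPS (250 ng/mL) and ATP (1.25 mM) stimulation; lower signal means less secretion.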
DT40 TDP1 no CPT – qHTS for Inhibitors of human tyrosyl-DNA phosphodiesterase 1 (TDP1): qHTS in cells in absence of CPT. DT40 Tdp1-/- hTDP1 cells, no CPT, ATP luminescence, 48 h. Potency, µM (titrated, usually from 46.2 µM), without a hit: top-dose activity change, negative = growth inhibition, usual class: inhibitors. hit rate 15% among 420,000; further: potency means the concentration at half of the fitted maximal effect; nearly all actives have a fitted effect of over 55% in size
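A cellular qHTS used chicken DT40 cells lacking endogenous Tdp1 but carrying stably transfected human TDP1. Compounds were applied without camptothecin, and cell growth kinetics were judged by ATP-dependent luminescence after ≥48 hr.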
RORg inh – qHTS for inhibitors of ROR gamma transcriptional activity | Nuclear receptor ROR-gamma (Mus musculus), P51450 | Drosophila S2 Gal4-RORgamma UAS-luciferase reporter, 20 h | Potency, µM (doses to about 53.6 µM), for the others: at the highest dose activity change, negative = inhibition, hits mostly inhibitors | hit rate 5.4% among 310,000 | AID 2551, 2010; further: potency means the concentration at half of the fitted maximal effect; nearly all actives have a fitted effect of over 60% in size
Target sequence (P51450 whole entry, looked up, the tested form may be a part): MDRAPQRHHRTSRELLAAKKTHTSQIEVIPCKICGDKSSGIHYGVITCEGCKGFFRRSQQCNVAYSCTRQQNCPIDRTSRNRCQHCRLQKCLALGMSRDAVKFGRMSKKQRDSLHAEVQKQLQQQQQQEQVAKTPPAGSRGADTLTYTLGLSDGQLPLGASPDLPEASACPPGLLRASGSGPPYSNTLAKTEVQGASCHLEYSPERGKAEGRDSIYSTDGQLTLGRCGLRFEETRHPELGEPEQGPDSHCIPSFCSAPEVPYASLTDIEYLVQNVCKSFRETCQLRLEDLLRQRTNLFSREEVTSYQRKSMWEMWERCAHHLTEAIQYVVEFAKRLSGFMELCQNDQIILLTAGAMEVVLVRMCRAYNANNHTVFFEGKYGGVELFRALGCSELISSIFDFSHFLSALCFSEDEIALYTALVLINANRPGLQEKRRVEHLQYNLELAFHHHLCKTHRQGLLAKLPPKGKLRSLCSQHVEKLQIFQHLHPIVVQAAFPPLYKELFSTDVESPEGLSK
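Schneider cells (Drosophila), stable Gal4 DBD–ROR gamma + UAS-luc; 1 hr cmpd preincubation; Cu2+ induction 700 uM final; 20 hr ambient; luminescence.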
Gal4-VP16 FLuc – VP16 counterscreen qHTS for inhibitors of ROR gamma transcriptional activity; Drosophila S2 Gal4-VP16 UAS-luciferase, luminescence, 20 h; Potency, µM (series often up to 53.6 µM), without a hit: top-dose activity, negative = inhibition, usual class: inhibitors; hit rate 3.5% among 310,000;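 further: Gal4-VP16 expression switched on by copper sulfate through the metallothionein promoter; potency means the concentration at half of the fitted maximal effect; nearly all actives have a fitted effect of over 50% in size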
* hit, by the source's call; u = inconclusive; x = not tested or not shown; ! = not confirmed by another sample; [ ] = dose if it differs, or a comment. In the library only some 18% were active in any assay of this set; here they are far more common. Unless noted, the call rests on the fitted dose curve; in most records, active means well fitted curve in the direction sought with a large enough effect; inconclusive means small, poorly fitted or top-dose-only effect, or another doubt; inactive means no such curve, though single readings can be large; an effect the other way counts as inactive or inconclusive. Unless noted, on the % scale 0 is the no-effect control and ±100 the full control effect.

SMILES	TDP1 cell CPT	LDHA inh	IL1B secr inh	DT40 TDP1 no CPT	RORg inh	Gal4-VP16 FLuc
COc1cccc(C2C(C(=O)OC(C)C)=C(C)N=c3s/c(=C\c4ccc(C(=O)O)cc4)c(=O)n32)c1 (stereo unspecified)	-20%	-9	-7	18µM*	-20%	-2%
Cc1c(NC(=O)CC23CC4CC(CC(C4)C2)C3)cccc1-c1nc2ncccc2o1	x	5	x	x	x	x
CC1(c2ccccc2)NC(=O)N(CC(=O)Nc2nc(-c3ccccn3)cs2)C1=O (stereo unspecified)	23µM*	-1	-3	15µM*	x	x
O=C(O)CC(C(=O)O)c1ccccc1 (stereo unspecified)	x	-2	x	x	x	x
CCOc1ccc(NC(=O)CCNS(=O)(=O)c2ccc3c(c2)CC(C)N3C(C)=O)cc1 (stereo unspecified)	15µM*	-14	4	23µM*	-18%	-2%
O=C1CCC[C@@H]2C[C@@]3(C[C@@H]4CCN1[C@H]24)Nc1cc(Cl)ccc1NC3=NCc1ccccc1	u	11	24	u	x	x
NC(=O)c1ccc(COC(=O)c2cc(S(N)(=O)=O)ccc2Cl)cc1	x	4	x	x	x	x
C=CCn1c(COc2ccccc2)nnc1SCC(=O)N/N=C/c1ccc(C)cc1	u	-6	-21	u	0%	0%
Cc1c(NC(=O)Nc2ccccc2C(F)(F)F)sc2nc3n(c(=O)c12)CCC(C)CC3 (stereo unspecified)	21µM*	-4	x	13µM*	x	x
COc1ccc(CN(C(=O)CSc2nc3ccc(OC)cc3[nH]2)C2CC2)cc1	x	10	x	x	x	x
CCOC(=O)c1nnn(CC(=O)NC(=O)Nc2ccccc2)c1C(=O)OCC	4%	0	4	2%	20%	-3%
O=C(c1cccs1)N(Cc1cccs1)C1CC1	x	6	x	x	x	x
CC(=O)O[C@H]1C[C@@]2(O)[C@@H](OC(=O)c3ccccc3)C3[C@@](C)([C@@H](O)C[C@H]4OC[C@@]34OC(C)=O)[C@@H](O)[C@H](OC(C)=O)C(=C1C)C2(C)C (stereo partly specified)	16µM*	-9	12	18µM*	-23%	-19%
Cc1ccccc1-n1c(C)n[nH]c1=S	-18%	-6	-8	-2%	u	-5%
Cc1cccc(N2CCN(C(=O)CC(NC(=O)c3ccccc3Cl)c3ccccc3)CC2)c1C (stereo unspecified)	18µM*	1	-4	u	u	-16%
CC1=C(/C=C/C(C)=C/C=C/C(C)=C/C(=O)O)C(C)(C)CCC1O (stereo unspecified)	26µM*	x	x	21µM*	x	x
Cc1nc(NC(=O)c2ccco2)sc1-c1csc(Nc2ccc(Cl)cc2Cl)n1	23µM*	0	0	15µM*	u	-24%
O=C(CN1CCN(C(=O)CCc2ncc(-c3c(F)cccc3F)o2)CC1)Nc1cccc(F)c1	x	2	x	x	x	x
CCn1c(SCC(=O)Nc2ccc(NC(C)=O)cc2)nc2c1c(=O)n(C)c(=O)n2C	-1%	-6	9	u	-2%	3%
Cc1cccc(NC(=O)c2nn(-c3ccccc3)c(=O)c3ccccc23)c1C	x	2	x	x	x	x
O=C(COC(=O)c1c[nH]c2ccccc12)NC(c1ccccc1)c1ccccc1	x	-3	x	x	x	x
COc1cc(CNCC2CCNCC2)ccc1OCc1ccccc1Cl	x	1	x	x	x	x
N#CC(C#N)=C1SC(=Nc2ccccc2)C(=Nc2ccccc2)N1c1ccccc1	5.2µM*	-4	-9	8.2µM*	x	x
COc1ccccc1/C=C/C(=O)c1c2c(c(C)[nH]c1=O)CCCC2	u	8	-101*	u	5.6µM*	4.5µM*
COc1ccc(NC(=O)COc2ccc(N(C)S(=O)(=O)c3ccc(Cl)cc3)cc2)cc1OC	7.3µM*	-1	-6	4.6µM*	x	x
SMILES	TDP1 cell CPT	LDHA inh	IL1B secr inh	DT40 TDP1 no CPT	RORg inh	Gal4-VP16 FLuc
COc1ccc(NC(=O)c2sc3c(c2C)C(c2cccc(O)c2)CC(=O)N3)cc1 (stereo unspecified)	x	11	x	x	x	x
CC(C)N=C1NN=C(c2ccc(Cl)c(Cl)c2)CS1	u	-4	-74*	u	10µM*	u
COc1ccc(OC)c(/C=C(\C#N)C(=O)Nc2cc(C(F)(F)F)ccc2Cl)c1	x	-7	x	x	x	x
Cc1ccc(NCc2cccn2-c2nnc(N3CCC(C(=O)NCCc4ccccc4)CC3)s2)cc1	u	3	x	u	x	x
O=C(Nc1ccc2oc(-c3cccnc3)nc2c1)c1ccccc1Cl	x	1	x	x	x	x
Cn1c(CCN2CCCCC2)nc2cc(NS(=O)(=O)c3ccccc3)ccc21	u	-7	-50*	u	-3%	7%
COc1ccccc1NC(C)C(=O)Nc1ccc(C(C)=O)cc1 (stereo unspecified)	u	1	2	21µM*	-5%	-4%
Cc1ccc2nc(C3CCCCC3)c(CC(C)(C)C)n2c1	u	0	33	16µM*	x	x
CN(C)c1ccc(/C=N/NC2=NS(=O)(=O)c3ccccc32)cc1	9%	-12	28	6%	4µM*	5.6µM*
Cc1ccc(C)c(CN2C(=O)C(O)(c3c[nH]c4ccccc34)c3ccccc32)c1 (stereo unspecified)	29µM*	-2	x	23µM*	x	x
O=C1CCSc2c1cccc2C(=O)NCC1CCN(Cc2ccc(F)cc2)CC1	x	14	x	x	x	x
COC(=O)[C@H]1[C@H]2C[C@@H]3c4[nH]c5cc(OC)ccc5c4CCN3C[C@H]2C[C@@H](OC(=O)c2cc(OC)c(OC)c(OC)c2)[C@@H]1OC	16µM*!	-6	-29	u	-26%	3%
CC1CCN(c2ccc(-c3cccc(NC(=O)c4ccco4)c3)nn2)CC1	u	-9	-78*	u	x	x
CC(OC(=O)CCc1nc2ccccc2c(=O)[nH]1)C(=O)Nc1ncc(Cl)cc1Cl (stereo unspecified)	-21%	-16	-77*	-5%	-18%	-1%
Cc1ccccc1OCC(O)CN1CCN(CC(O)COc2ccccc2C)CC1 (stereo unspecified)	u	-1	-12	u	0%	-7%
CC(=O)Nc1ccccc1OCc1cccc(C)c1	x	-6	x	x	x	x
Cc1ccc(NC(=O)c2ccc(NC(=O)C3=CSCCO3)cc2)cc1C	x	-9	x	x	x	x
